# Laboratory results from PubChem BioAssay.
# A number with no mark means an inactive call. No rule for the calls is given here.
# Biological target: Pantothenate synthetase (Mycobacterium tuberculosis (strain ATCC 25618 / H37Rv)) (UniProt P9WIL5)
# Experiment: Coupled enzyme confirmation of inhibitors against recombinant Mtb PanC (AID 375);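 also: 0% = full reaction with vehicle and 100% = no enzyme background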
# Settings: coupled enzyme assay; at 10 µM, active compounds read high
# Sequence of Pantothenate synthetase (Mycobacterium tuberculosis (strain ATCC 25618 / H37Rv)) (P9WIL5 whole entry, looked up): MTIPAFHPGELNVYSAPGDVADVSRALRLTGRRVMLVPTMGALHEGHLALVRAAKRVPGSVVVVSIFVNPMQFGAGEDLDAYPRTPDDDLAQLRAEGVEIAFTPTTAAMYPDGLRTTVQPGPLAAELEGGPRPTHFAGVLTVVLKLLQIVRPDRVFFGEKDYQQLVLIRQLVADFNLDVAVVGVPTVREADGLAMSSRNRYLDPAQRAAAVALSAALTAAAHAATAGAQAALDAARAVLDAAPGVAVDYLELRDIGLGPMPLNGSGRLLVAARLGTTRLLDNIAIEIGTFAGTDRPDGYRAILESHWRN
row,SMILES,inhibition [%]
1,COc1ccc2nc(N3CCC(C)CC3)c(C#N)cc2c1,7
2,CCOC(=O)C1=C(CS(=O)(=O)c2ccc(F)c(C)c2)NC(=O)NC1c1ccc(O)c(O)c1 (stereo not given),7
3,Cc1[nH]c(C(=O)N2CCCCC2)c(C)c1C(=O)NC1CCCCC1,4
4,O=C(O)C1CC=CCC1C(=O)Nc1cccc(F)c1 (stereo not given),3
5,CN1CC=C2C(C#N)=C(N)C(C#N)(C#N)C(c3cccc(Cl)c3Cl)C2C1 (stereo not given),0
6,Cc1cc2ncn(C(=O)N3CCOCC3)c2cc1C,0
7,CC1CCN(C(=O)CSc2nnc(Cc3cc(=O)[nH]c(=O)[nH]3)n2-c2ccc(Cl)cc2)CC1,4
8,COc1ccccc1Nc1nc2ccccc2[nH]1,0
9,O=C(O)C1CCCN1C(=O)Nc1ccc(F)cc1 (stereo not given),2
10,O=C(NCc1ccccn1)Nc1ccc2c(c1)OCO2,4
11,CCC(C)(C)NC(=O)CN(Cc1ccc2c(c1)OCO2)C(=O)CCC(=O)Nc1ccccn1,3
12,CCOC(=O)C1CCN(C(=O)Nc2ccc(Cl)cc2Cl)CC1,0
13,COc1ccc(C(=O)Cn2c(N3CCCCC3)nc3c2c(=O)n(C)c(=O)n3C)cc1OC,6
14,CC(=O)Nc1ccc(NC2=CC(=O)CC(C)(C)C2)cc1,4
15,O=c1c2nnn(Cc3ccc(Cl)cc3)c2ncn1Cc1ccc(F)cc1,0
16,CC(C)CC1NC(=O)N(CC(=O)N2CCN(S(=O)(=O)c3ccc(Cl)cc3)CC2)C1=O (stereo not given),0
17,O=c1[nH]c(=O)n(C2CCCCCC2)c(O)c1C=NCc1ccc(F)cc1,4
18,COc1ccc(C)cc1-n1nnnc1SCC(=O)NC(=O)NCc1ccco1,11
19,CC(C)(C)OC(=O)N1CC=C2C(C#N)=C(N)C(C#N)(C#N)[C@H](c3cccnc3)[C@H]2C1,5
20,O=C(Cc1nn[nH]n1)NCCC1=CCCCC1,4

row,SMILES,inhibition [%]
1,Nc1nc(N)c2nc(-c3ccccc3)c(N)nc2n1,0
2,Cc1nc2sccn2c(=O)c1CCN1CCC(=C(c2ccccc2)c2ccc(F)cc2)CC1,3
3,c1ccc(N2CCN(Cc3ccnc4ccccc34)CC2)cc1,2
4,CCCCc1n[nH]c2c1C(=O)CC(C)(C)C2,0
5,O=S(=O)(NCCc1ccncc1)c1cc(Br)ccc1F,0
6,O=C(Nc1ccc(-c2nc3ncccc3o2)cc1)c1ccc(Br)o1,15
7,COc1ccc(Cl)cc1C(=O)n1nc(C)cc1C,0
8,O=C(NC1CCS(=O)(=O)C1)OC1CCCCC1 (stereo not given),0
9,COc1ccc(N2CCN(C(=O)C(OC(C)=O)c3ccccc3)CC2)cc1 (stereo not given),3
10,C=CCSc1nnc(Cc2c(C)[nH]c3ccccc23)o1,0
11,Cn1cnc(S(=O)(=O)NCc2cccs2)c1,0
12,Cn1c(=O)n(CCN2CCOCC2)c(=O)c2c1nc1n2CCN1c1ccccc1,2
13,Cc1cc(-c2ccc(F)cc2)nc2cc(C(N)=O)nn12,0
14,C=CCNc1nnc(SC2CC(=O)N(c3ccc(OC)cc3)C2=O)s1 (stereo not given),0
15,Cc1cc2ncn(S(=O)(=O)c3ccc(S(=O)(=O)N4CCOCC4)cc3)c2cc1C,5
16,Cc1c(C)n(C)c2ccc(C(=O)NCc3cccs3)cc12,0
17,O=C(CSc1nc2ccccc2s1)N1CCOCC1,0
18,Cc1ccc(NC(=O)CN2CC(C)SC2=NC2CCCCC2)cc1 (stereo not given),6
19,CCCCN(C)C(=O)c1cn(C)c2ccc(S(=O)(=O)N(C)C)cc2c1=O,0
20,COc1ccccc1CN1CCCC(C(=O)N(C)Cc2ccccc2)C1 (stereo not given),0
